Data reported in PubChem BioAssay AID1159580 (chemical genetic matrix, 2015).
Where “and” joins values, the source holds several entries; their conditions need not be identical. Equal values may be shown once. The campaign covered roughly 5,500 compounds. About 2,000 (36%) were called active. Inconclusive results (about 18%) are left out. Cut-off read from the data, not from the text of the source: active = normalized growth mostly below about 0.91 (no sharp cut-off); inconclusive = no clear call, values can overlap the other calls; inactive = mostly above about 0.92. The list shows a part of the results.

Assay: chemical genetic growth profiling, strain panel (AID 1159580);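 note: tested at 20 µM; growth read once vehicle control cultures reached saturation at 30 °C; 1 = growth at the plate median or of vehicle wells; lower values mean less growth of the strain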
Settings: S. cerevisiae deletion strains, growth OD

Measured: normalized growth

NS(=O)(=O)c1cc2c(cc1C(F)(F)F)NC(Cc1ccccc1)NS2(=O)=O (stereo not drawn)
inactive: locus YAL021C, strain ccr4, active compounds read low 1 | locus YAL026C, strain drs2, active compounds read low 0.979 | locus YAL030W, strain snc1, active compounds read low 0.989 | locus YBL061C, strain skt5, active compounds read low 0.986 | locus YBR009C, strain hhf1, active compounds read low 0.988 | locus YBR021W, strain FUR4, active compounds read low 1.02 | locus YBR023C, strain chs3, active compounds read low 0.992 | locus YBR171W, strain sec66, active compounds read low 0.981 | locus YBR229C, strain ROT2, active compounds read low 1 | locus YBR231C, strain swc5, active compounds read low 0.986 | locus YBR279W, strain paf1, active compounds read low 1 | locus YCL011C, strain gbp2, active compounds read low 0.973 | locus YCL016C, strain dcc1, active compounds read low 0.988 | locus YCL029C, strain bik1, active compounds read low 1.01 | locus YCL061C, strain MRC1, active compounds read low 0.991 | locus YCL069W, strain vba3, active compounds read low 1 | locus YCR088W, strain abp1, active compounds read low 0.993 | locus YDL005C, strain med2, active compounds read low 0.991 | locus YDL035C, strain GPR1, active compounds read low 1.02 | locus YDL040C, strain nat1, active compounds read low 1.01 | locus YDL074C, strain BRE1, active compounds read low 0.969 | locus YDL101C, strain DUN1, active compounds read low 1 | locus YDL134C, strain PPH21, active compounds read low 1.02 | locus YDL185W, strain tfp1, active compounds read low 1.01 | locus YDL192W, strain arf1, active compounds read low 1.01 | locus YDR001C, strain nth1, active compounds read low 0.98 | locus YDR069C, strain doa4, active compounds read low 0.997 | locus YDR101C, strain arx1, active compounds read low 0.985 | locus YDR137W, strain rgp1, active compounds read low 0.977 | locus YDR159W, strain sac3, active compounds read low 0.991 | locus YDR162C, strain NBP2, active compounds read low 1.01 | locus YDR195W, strain ref2 0.983 | locus YDR297W, strain sur2, active compounds read low 0.986 | locus YDR318W, strain mcm21, active compounds read low 1.01 | locus YDR334W, strain swr1, active compounds read low 0.953 | locus YDR335W, strain msn5, active compounds read low 0.991 | locus YDR388W, active compounds read low 1.01 | locus YDR392W, strain spt3, active compounds read low 0.943 | locus YDR502C, strain sam2, active compounds read low 0.996 | locus YEL003W, strain gim4, active compounds read low 0.983 | locus YEL037C, strain rad23, active compounds read low 0.984 | locus YEL061C, strain CIN8 (second series), active compounds read low 0.989 | locus YEL061C, strain CIN8, active compounds read low 1 | locus YER015W, strain faa2, active compounds read low 0.992 | locus YER016W, strain bim1, active compounds read low 0.992 | locus YER110C, active compounds read low 1.02 | locus YER111C, strain swi4, active compounds read low 0.999 | locus YER155C, strain BEM2 (second series), active compounds read low 0.974 | locus YER155C, strain BEM2, active compounds read low 0.999 | locus YER167W, strain BCK2, active compounds read low 1.01 | locus YFR010W, strain ubp6, active compounds read low 0.971 | locus YGL078C, strain dbp3, active compounds read low 0.995 | locus YGL086W, strain mad1, active compounds read low 0.99 | locus YGL167C, strain pmr1, active compounds read low 0.989 | locus YGL173C, strain kem1, active compounds read low 0.981 | locus YGL227W, strain vid30, active compounds read low 1 | locus YGL240W, strain doc1, active compounds read low 0.984 | locus YGL248W, strain PDE1, active compounds read low 0.999 | locus YGL253W, strain hxk2, active compounds read low 0.998 | locus YGR135W, strain pre9, active compounds read low 1.04 | locus YGR229C, strain SMI1, active compounds read low 1 | locus YGR252W, strain gcn5, active compounds read low 1.01 | locus YHR013C, strain ard1, active compounds read low 0.967 | locus YHR027C, strain rpn1, active compounds read low 0.971 | locus YHR030C, strain SLT2, active compounds read low 1 and 0.973 | locus YHR079C, strain IRE1 (second series), active compounds read low 1.01 | locus YHR079C, strain IRE1, active compounds read low 0.98 | locus YHR094C, strain hxt1, active compounds read low 1.01 | locus YHR129C, strain ARP1, active compounds read low 1.01 | locus YHR142W, strain chs7, active compounds read low 0.96 | locus YHR200W, strain rpn10, active compounds read low 1.01 | locus YIL066C, strain RNR3, active compounds read low 0.999 | locus YIL073C, strain SPO22, active compounds read low 1.05 | locus YIL125W, strain kgd1, active compounds read low 0.999 | locus YIR030C, strain dcg1, active compounds read low 1.01 | locus YJL092W, strain hpr5, active compounds read low 1 | locus YJL095W, strain BCK1 (second series), active compounds read low 0.997 | locus YJL095W, strain BCK1, active compounds read low 0.97 and 0.978 | locus YJL115W, strain asf1, active compounds read low 0.966 | locus YJL129C, strain trk1, active compounds read low 1 | locus YJL134W, strain LCB3, active compounds read low 1 | locus YJL154C, strain vps35, active compounds read low 0.985 | locus YJL164C, strain tpk1, active compounds read low 0.984 | locus YJL166W, strain qcr8, active compounds read low 0.97 | locus YJL168C, strain set2, active compounds read low 1.01 | locus YJL187C, strain SWE1 (second series), active compounds read low 0.984 | locus YJL187C, strain SWE1, active compounds read low 0.994 | locus YJR043C, strain POL32, active compounds read low 0.982
